Laboratory results from the supplement of paper PMC6555819.

How the values were obtained:
Assay in all cases: PBM binding z-score (relative to random genomic background probes); higher = stronger binding; sequences stand for … in GC…GCGATTGACAGCGTAGAATGAAGG
[1] = tested on: FXR:RXRa (NR concentration 270 nM, RXRa partner concentration 90 nM)
Outline: (§1)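 Binding z-scores were set against random background probes. The data came from custom Agilent 4×180K protein-binding microarrays carrying double-stranded probes with 34-nt variable regions, incubated 1 h with ligand-free nuclear receptor dimers. Partner-specific antibodies detected binding, and scanned fluorescence was regression-normalized.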

[2] = tested on: LXRa:RXRa (NR concentration 270 nM, RXRa partner concentration 90 nM)
Outline: as §1

[3] = tested on: LXRa homodimer (NR concentration 270 nM)
Outline: as §1

[4] = tested on: LXRb:RXRa (NR concentration 270 nM, RXRa partner concentration 90 nM)
Outline: as §1

[5] = tested on: LXRb homodimer (NR concentration 270 nM)
Outline: as §1

[6] = tested on: PPARa:RXRa (NR concentration 270 nM, RXRa partner concentration 90 nM)
Outline: as §1

[7] = tested on: PPARg:RXRa (NR concentration 180 nM, RXRa partner concentration 90 nM)
Outline: as §1

[8] = tested on: PPARg:RXRa 270nM:90nM, anti-RXR (NR concentration 270 nM, RXRa partner concentration 90 nM)
Outline: as §1

[9] = tested on: PPARg:RXRa 30nM:10nM, anti-RXR (NR concentration 30 nM, RXRa partner concentration 10 nM)
Outline: as §1

[10] = tested on: PPARg:RXRa 90nM:30nM, anti-RXR (NR concentration 90 nM, RXRa partner concentration 30 nM)
Outline: as §1

[11] = tested on: PPARg:RXRa DBDmut IVT, anti-RXR (DBD mutation: RXRa K156A/R161A, NR concentration 270 nM, RXRa partner concentration 90 nM)
Outline: as §1

[12] = tested on: PPARg:RXRa IVT, anti-PPARg (NR concentration 270 nM, RXRa partner concentration 90 nM)
Outline: as §1

[13] = tested on: PPARg DBDmut:RXRa IVT, anti-PPARg (DBD mutation: PPARg1 K132A/R137A, NR concentration 270 nM, RXRa partner concentration 90 nM)
Outline: as §1

[14] = tested on: PPARg DBDmut IVT, anti-PPARg (DBD mutation: PPARg1 K132A/R137A, NR concentration 270 nM)
Outline: as §1

[15] = tested on: PPARg homodimer (NR concentration 180 nM)
Outline: as §1

[16] = tested on: PXR:RXRa (NR concentration 270 nM, RXRa partner concentration 90 nM)
Outline: as §1

[17] = tested on: PXR homodimer (NR concentration 270 nM)
Outline: as §1

[18] = tested on: RARa:RXR (NR concentration 270 nM, RXRa partner concentration 90 nM)
Outline: as §1

[19] = tested on: RARa homodimer (NR concentration 270 nM)
Outline: as §1

[20] = tested on: RARb:RXRa (NR concentration 270 nM, RXRa partner concentration 90 nM)
Outline: as §1

Row | Sequence | PBM binding z-score [1] | PBM binding z-score [2] | PBM binding z-score [3] | PBM binding z-score [4] | PBM binding z-score [5] | PBM binding z-score [6] | PBM binding z-score [7] | PBM binding z-score [8] | PBM binding z-score [9] | PBM binding z-score [10] | PBM binding z-score [11] | PBM binding z-score [12] | PBM binding z-score [13] | PBM binding z-score [14] | PBM binding z-score [15] | PBM binding z-score [16] | PBM binding z-score [17] | PBM binding z-score [18] | PBM binding z-score [19] | PBM binding z-score [20]
1 | TCAGACCGGTGAAGGTAACTCAGGTACGCAGTCG | 0.557 | 1.33 | -0.308 | 0.535 | -0.714 | 0.614 | 0.21 | 1.47 | 3.08 | 2.23 | 1.9 | 0.032 | -0.824 | -0.847 | -0.31 | 0.238 | -0.147 | 0.303 | -0.254 | 0.335
2 | ACTCGGAGGACATAGGTCAGAGCTACGCCAGTGA | 1.33 | 1.54 | 0.379 | 1.13 | -0.23 | 2.89 | 3.73 | 4.68 | 2.29 | 3.87 | 0.107 | 1.88 | -0.386 | 0.0927 | 0.895 | 1.15 | 0.0875 | 1.9 | 0.402 | 2.31
3 | CTCGAAAGGTCGTGCTCGGGTGAGTATACCAAAC | 5.24 | 3.9 | -0.0589 | 3.32 | -0.0126 | 4.83 | 2.25 | 3.88 | 1.18 | 2.3 | 0.705 | 1.72 | 0.595 | -0.339 | 1.58 | 3.15 | -0.25 | 4.22 | -0.17 | 3.98
4 | ATCTCTAGGTAAAAGTTCTGTGAATCCCGAGGAT | 0.0905 | 0.216 | 0.111 | -0.143 | 0.463 | 1.52 | 2.62 | 3.93 | 2.04 | 4.05 | 2.32 | 1.91 | 1.22 | 1.71 | 1.06 | 0.0852 | 0.034 | -0.0223 | 0.566 | 0.232
5 | CGAACTAGGTCATTGACAGGACCGTGAATAGTAA | 4.32 | 2.36 | 0.141 | 1.66 | -0.048 | 4.62 | 7.17 | 6.36 | 3.72 | 5.79 | 8.09 | 8.42 | 3.24 | 1.41 | 2.02 | 0.914 | -0.0715 | 1.5 | 0.647 | 3.51
6 | TCATGTAGATCAAAGGTTAAGAAAGCCGAAGCCT | 1.74 | 2.28 | 0.326 | 2.06 | -0.197 | 4.5 | 8.22 | 8.1 | 7.58 | 8.85 | 2.23 | 3.59 | 0.546 | 0.593 | 1.17 | 2.12 | 0.246 | 3.29 | 0.881 | 1.91
